Rows were chosen to be rich in hits. Some 4% of all compounds tested hit in one or more screens of this group.
ADAM10 inh – human ADAM10 inhibitors, primary screen, biochemical, QFRET, HTS | Disintegrin and metalloproteinase domain-containing protein 10 (Homo sapiens), O14672 | recombinant ADAM10, EDANS/DABCYL FRET peptide cleavage, 3 h | inhibition, % at 7 µM | 370,000 tested, 0.62% active | AID 720582, 2013;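 active = inhibition above a per-campaign cutoff equal to the mean of compounds falling between control-based bounds plus 3 SD, cut at about 20% in these data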;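 also: 0% = DMSO wells while the 100% control is not disclosed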
ADAM17 inh – ADAM17 inhibitors, primary screen, biochemical, QFRET. Disintegrin and metalloproteinase domain-containing protein 17 (Homo sapiens), P78536. recombinant ADAM17, EDANS/DABCYL FRET peptide cleavage. inhibition, % at 6.95 µM. 370,000 tested, 0.83% active;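 active = inhibition above the mean of compounds lying between control limits plus 3 SD, set per campaign, cut at about 8.5% in these data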;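 also: 0% = DMSO-only wells as the low control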
Target sequence (P78536 215-824 limits assumed): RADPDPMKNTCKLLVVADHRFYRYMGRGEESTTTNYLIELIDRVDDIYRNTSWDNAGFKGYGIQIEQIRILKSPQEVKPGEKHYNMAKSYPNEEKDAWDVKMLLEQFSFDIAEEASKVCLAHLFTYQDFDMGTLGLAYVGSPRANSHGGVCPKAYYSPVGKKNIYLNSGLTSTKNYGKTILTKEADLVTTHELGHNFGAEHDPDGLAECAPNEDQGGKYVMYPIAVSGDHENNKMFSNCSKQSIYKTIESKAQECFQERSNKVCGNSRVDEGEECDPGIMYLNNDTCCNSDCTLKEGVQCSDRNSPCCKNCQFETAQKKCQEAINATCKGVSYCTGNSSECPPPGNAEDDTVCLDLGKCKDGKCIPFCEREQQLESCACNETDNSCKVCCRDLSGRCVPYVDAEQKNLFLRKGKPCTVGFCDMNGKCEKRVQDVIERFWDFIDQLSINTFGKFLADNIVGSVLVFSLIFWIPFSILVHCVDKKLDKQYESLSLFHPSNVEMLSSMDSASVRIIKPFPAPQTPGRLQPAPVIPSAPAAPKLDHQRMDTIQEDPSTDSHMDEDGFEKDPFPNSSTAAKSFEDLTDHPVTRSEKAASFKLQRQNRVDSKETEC
aDG glyco act – activators of alpha-DG glycosylation, primary screen, uHTS, Pro5-aDG cells, AlphaScreen. alpha-DG glycosylation AlphaScreen (IIH6); 0% Pro5, 100% B10-LARGE cell signal. activation, % at 10 µM. 360,000 tested, 0.22% active;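 active = activation of at least 8% versus controls, or a plate z-score of at least 8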;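 also: Pro5 are CHO cells carrying HIG-tagged alpha-DG that lacks glycosylation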
GRIN3A LBD mod – binders of NR3A ligand-binding domain, primary screen, biophysical, differential scanning fluorimetry, uHTS; Glutamate receptor ionotropic, NMDA 3A (GRIN3A) ligand-binding domain; NR3A LBD differential scanning fluorimetry, Tm shift; 0% = protein alone, 100% = glycine-bound protein; Tm shift relative to glycine control, % at 25 µM; 340,000 tested, 2.5% active; AID 1259313, 2017;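 active = melting temperature shift of at least 10% of the positive control shift, at one fixed dose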
FAS TE block – FAS thioesterase domain inhibitors, primary screen, biochemical, fluorescence intensity, uHTS | 360,000 tested, 0.67% active | recombinant FAS-TE, OMFH fluorogenic substrate, fluorescence endpoint | inhibition, % at 15 µM | AID 602261, 2012;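 active = compounds whose normalised, plate-corrected inhibition of enzyme fluorescence in the single-dose primary screen is 50% or more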;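 also: 0% = DMSO with enzyme and 100% = substrate without enzyme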
* marks the source's active call; other numbers are inactive results.

For Cc1cc(C)n2nc(SCc3nnc(SCCCCl)o3)nc2n1 the results were ADAM10 inh 5.1, ADAM17 inh -3.2, aDG glyco act -0.1, GRIN3A LBD mod -1.1 and FAS TE block -4.3.
CC(=O)Nc1ccc(Nc2nc3ccccc3nc2NS(=O)(=O)c2ccc(Cl)c([N+](=O)[O-])c2)cc1 was read as ADAM10 inh 12.4, ADAM17 inh 2.5, aDG glyco act 0.1, GRIN3A LBD mod 23.8* and FAS TE block 38.3.
Clc1ccc(-n2ncc3c(NCc4ccc5c(c4)OCO5)ncnc32)cc1 was read as ADAM10 inh 7.6, ADAM17 inh 4.1, aDG glyco act 0.3, GRIN3A LBD mod 12.4* and FAS TE block 13.8.
For Nc1ccc(N=Nc2ccccc2)cc1[N+](=O)[O-] the results were ADAM10 inh 10.9, ADAM17 inh 2.5, aDG glyco act -0.9, GRIN3A LBD mod 28.7* and FAS TE block 17.8.
For Cc1ccc(C(=O)/C=C/Nc2cccc(O)c2)cc1 the results were ADAM10 inh -1.3, ADAM17 inh -1.0, aDG glyco act -0.1, GRIN3A LBD mod 10.3* and FAS TE block 0.2.
Cc1ccc([C@H]2C[C@]34CNS(=O)(=O)[C@H]3C[C@H]2O4)cc1 was read as ADAM10 inh -12.0 and ADAM17 inh -5.6.
Screening O=[N+]([O-])c1ccc2nc(NN=Cc3ccc(O)cc3)sc2c1 returned ADAM10 inh 6.5, ADAM17 inh 3.1, aDG glyco act 0.0, GRIN3A LBD mod 23.1* and FAS TE block 9.4.
CCOC(=O)c1c2ccc(OCC(=O)N/N=C/c3ccc(Cl)cc3)cc2n2ccccc12 was read as ADAM10 inh -52.0 and ADAM17 inh -19.8.
`Cc1cc(C)cc(NC(=O)CCNS(=O)(=O)c2cc(Br)cnc2N)c1` gave ADAM10 inh -3.5, ADAM17 inh -2.6, aDG glyco act 0.1, GRIN3A LBD mod 12.5* and FAS TE block 7.9.
For COc1ccccc1N1CCc2c(C)nc3c(OC)cccc3c21 the results were aDG glyco act 0.1, GRIN3A LBD mod 0.6 and FAS TE block -8.3.
Screening CCc1ccccc1OCC(=O)Nc1ccc(S(N)(=O)=O)cc1 returned ADAM10 inh -7.7, ADAM17 inh -2.7, aDG glyco act 0.0, GRIN3A LBD mod 3.4 and FAS TE block -3.6.
CN(C)Cc1cccc(-c2ccccc2)c1O was read as ADAM10 inh -50.5, ADAM17 inh -5.8, aDG glyco act 0.2, GRIN3A LBD mod 0.6 and FAS TE block -8.7.
`CC1(C)c2[nH]c3ccccc3c2C[C@H]2C(=O)N(Cc3cccc(F)c3)C(=O)N21` gave ADAM10 inh 11.3, ADAM17 inh 7.9, aDG glyco act 0.1, GRIN3A LBD mod -2.9 and FAS TE block 17.7.
Nc1nc(/C=C/c2ccc(F)cc2)nc(-c2ccccc2O)n1 was read as ADAM10 inh 4.4, ADAM17 inh 1.0, aDG glyco act -0.3, GRIN3A LBD mod 16.1* and FAS TE block 0.1.
Screening COc1ccc2nc(SCC(=O)C(C)(C)C)[nH]c2c1 returned ADAM10 inh -4.3, ADAM17 inh -4.6, aDG glyco act -0.1, GRIN3A LBD mod 122.6* and FAS TE block -2.1.
For O=C(CNc1cccc(F)c1)Nc1cccc(S(=O)(=O)N2CCCCC2)c1 the results were ADAM10 inh 1.6, ADAM17 inh -0.5, aDG glyco act 0.0, GRIN3A LBD mod 14.1* and FAS TE block -4.0.
For Cc1cc2c(cc1C)CSC(c1ccccc1O)SC2 the results were ADAM10 inh 19.5, ADAM17 inh 7.5, aDG glyco act -0.3, GRIN3A LBD mod 11.6* and FAS TE block 23.3.
For COC(=O)c1cc(OC)c(OC)cc1NC(=O)Cc1cccs1 the results were ADAM10 inh -11.8, ADAM17 inh -6.2, aDG glyco act 0.5, GRIN3A LBD mod 1.1 and FAS TE block 7.5.
`NS(=O)(=O)c1cccc(Nc2nc3ccccc3nc2NS(=O)(=O)c2ccc(Cl)cc2)c1` gave ADAM10 inh -39.9, ADAM17 inh -21.3, aDG glyco act -0.2, GRIN3A LBD mod 27.9* and FAS TE block 19.2.
`O=S1(=O)CC2c3ccccc3CCN2CN1Cc1ccccc1` (configuration not stated) gave ADAM10 inh 3.4 and ADAM17 inh -1.4.
For Cc1cccc(NC(=O)CSc2nnc(NC(=O)C3CCC3)s2)c1 the results were ADAM10 inh -1.4, ADAM17 inh 1.0, aDG glyco act 0.1, GRIN3A LBD mod 18.4* and FAS TE block -0.2.
For Nc1nc(-c2ccc3c(c2)CCCC3)c(CC(=O)O)s1 the results were ADAM10 inh -3.9, ADAM17 inh -3.5, aDG glyco act 0.0, GRIN3A LBD mod 35.4* and FAS TE block -5.2.
`Cc1noc(C)c1NC(=O)N(C)C[C@H]1Oc2c(NC(=O)NC(C)C)cccc2C(=O)N([C@H](C)CO)C[C@@H]1C` gave ADAM10 inh 6.7, ADAM17 inh -3.8, aDG glyco act -0.2, GRIN3A LBD mod 1.1 and FAS TE block -9.1.
Screening COc1ccc(-c2nc3ccccc3c(=O)n2O)cc1 returned ADAM10 inh 3.4, ADAM17 inh -3.4, aDG glyco act 0.0, GRIN3A LBD mod 32.1* and FAS TE block 1.3.
`NC(=O)c1ccccc1NC(=O)CCCCCn1nnc2ccccc2c1=O` gave ADAM10 inh -2.0, ADAM17 inh -5.2, aDG glyco act 0.0, GRIN3A LBD mod 11.8* and FAS TE block -5.4.
`Cc1cc(NC(=O)Cn2nnc(-c3ccccc3NC(=O)c3ccccc3F)n2)no1` gave ADAM10 inh 9.4, ADAM17 inh 1.6, aDG glyco act 0.2, GRIN3A LBD mod -0.6 and FAS TE block 1.5.
For CCCCn1c(N)c(N(CC(C)C)C(=O)CN2C(=O)NC3(CC(C)CC(C)(C)C3)C2=O)c(=O)[nH]c1=O (configuration not stated) the results were ADAM10 inh -6.3, ADAM17 inh -0.3, aDG glyco act 0.1, GRIN3A LBD mod -3.2 and FAS TE block -0.6.
Screening Cc1ccc(/C=C2/CNC/C(=C/c3ccc(C)cc3)C2=O)cc1 returned ADAM10 inh -13.6, ADAM17 inh -4.4, aDG glyco act -0.2, GRIN3A LBD mod 30.8* and FAS TE block -4.5.

Source: PubChem BioAssay (several laboratories)
